From PubChem BioAssay (NCI)
Compounds without any hit were thinned out: in the full panel of roughly 79,000, 15% have a hit. Activity calls are given as the source filed them. Rule as the data show it: active = growth inhibition above about 70%; inactive = the rest.

Experiments:
[1] = NCI Yeast Anticancer Drug Screen. Data for the wt1 strain (AID 149);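 also: 0% = growth of vehicle-treated wt1 cultures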; conditions: S. cerevisiae wt1 strain (SPY 50644) growth inhibition, active compounds read high
Outline: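 Yeast wt1 strain exposed to compounds; growth inhibition measured relative to vehicle-treated controls.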

[2] = NCI Yeast Anticancer Drug Screen. Data for the rad50EPP+ strain (AID 151);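 also: 0% = growth of vehicle-treated control cultures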; conditions: S. cerevisiae rad50 mutant strain, active compounds read high
Outline: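 Genetically defined yeast (rad50EPP+, DNA damage repair alteration) is grown with compound, and inhibition of growth is expressed relative to vehicle-treated controls.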

[3] = NCI Yeast Anticancer Drug Screen. Data for the mgt1 strain (AID 153); conditions: S. cerevisiae mgt1 mutant growth inhibition, active compounds read high
Outline: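 In the mgt1 strain, test compounds were added and growth inhibition was determined relative to vehicle-treated controls.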

[4] = NCI Yeast Anticancer Drug Screen. Data for the rad50 strain (AID 155);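 also: 0% = growth of vehicle-only cultures of the same strain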; conditions: S. cerevisiae rad50 strain growth inhibition, active compounds read high
Outline: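 Yeast carrying a defined DNA repair defect were exposed to test compounds, and growth was compared with vehicle-treated controls to give percent inhibition.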

[5] = NCI Yeast Anticancer Drug Screen. Data for the mec2-1 strain (AID 157); conditions: S. cerevisiae mec2-1 strain, active compounds read high
Outline: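 Each compound was tested on mec2-1 yeast, a strain altered in DNA damage repair or cell cycle control. Growth inhibition is reported relative to vehicle.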

[6] = NCI Yeast Anticancer Drug Screen. Data for the rad14 strain (AID 159);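 also: 0% = growth of vehicle-treated control cultures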; conditions: S. cerevisiae rad14 strain growth inhibition, active compounds read high
Outline: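 Yeast cells carrying a defined DNA-repair defect were exposed to compounds, and growth inhibition was calculated relative to vehicle-treated control cultures.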

[7] = NCI Yeast Anticancer Drug Screen. Data for the sgs1 mgt1 strain (AID 161);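 also: 0% = growth of cultures given vehicle only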; conditions: S. cerevisiae sgs1 mgt1 strain, active compounds read high
Outline: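 Inhibition of yeast growth, normalised to vehicle-treated controls, is reported for a strain bearing genetic alterations in DNA damage repair.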

[8] = NCI Yeast Anticancer Drug Screen. Data for the CLN2oe strain (AID 163);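 also: 0% = growth of vehicle-only control cultures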; conditions: S. cerevisiae CLN2oe strain, active compounds read high
Outline: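 First, the altered yeast strain was treated with each compound; second, its growth was measured; finally, inhibition was derived by comparison with vehicle controls.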

[9] = NCI Yeast Anticancer Drug Screen. Data for the cln2 rad14 strain (AID 165);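 also: 0% = growth equal to vehicle treated cultures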; conditions: S. cerevisiae cln2 rad14 strain, active compounds read high
Outline: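 Test compounds were added to cln2 rad14 yeast cultures; inhibition of growth was then determined by comparison with vehicle treatment.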

[10] = NCI Yeast Anticancer Drug Screen. Data for the bub3 strain (AID 167); conditions: S. cerevisiae bub3 mutant strain, active compounds read high
Outline: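 Compounds were applied to a genetically altered yeast strain carrying a cell-cycle control defect. Growth inhibition was scored against vehicle-treated controls.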

[11] = NCI Yeast Anticancer Drug Screen. Data for the wt2 strain (AID 169);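 also: 0% = growth of vehicle-treated yeast cultures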; conditions: S. cerevisiae wt2 strain growth inhibition, active compounds read high
Outline: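 The panel's yeast strains carry defined changes in DNA repair or cell cycle genes. Each strain is grown with compound, and growth loss is scored relative to vehicle.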

[12] = NCI Yeast Anticancer Drug Screen. Data for the mlh1 strain (AID 171);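 also: 0% = growth of vehicle-treated control cultures of the same strain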; conditions: S. cerevisiae mlh1 strain growth inhibition, active compounds read high
Outline: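 Inhibition values reflect reduced yeast growth in the presence of compound, referenced to vehicle controls, using a strain chosen for its alteration in DNA repair or cell cycle control.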

[13] = NCI Yeast Anticancer Drug Screen. Data for the sgs1 strain (AID 173);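 also: 0% = growth of vehicle-only control cultures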; conditions: S. cerevisiae sgs1 mutant, active compounds read high
Outline: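 Vehicle-treated cultures served as reference for growth inhibition of a yeast strain altered in DNA damage repair or cell cycle control after compound exposure.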

[14] = NCI Yeast Anticancer Drug Screen. Data for the mlh1 rad18 strain (AID 175); conditions: S. cerevisiae mlh1 rad18 strain growth inhibition, active compounds read high
Outline: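 Inhibition values reflect reduced growth of mutant yeast versus vehicle-treated controls following compound exposure; the mutations affect DNA damage repair.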

[15] = NCI Yeast Anticancer Drug Screen. Data for the rad18 strain (AID 177); conditions: S. cerevisiae rad18 mutant growth inhibition, active compounds read high
Outline: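 Steps: expose repair-mutant yeast to compound; measure growth; express as inhibition relative to vehicle control.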

[16] = NCI Yeast Anticancer Drug Screen. Data for the rad52 strain (AID 147);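 also: 0% = growth of vehicle-treated control cultures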; conditions: S. cerevisiae rad52 mutant growth inhibition, active compounds read high
Outline: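 Inhibition of yeast growth, referenced to vehicle controls, was the measured output for a strain with defective DNA damage repair.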

[17] = at 5.0 µM (retest, dose inferred, filed as 0.5)
[18] = at 50.0 µM (retest, dose inferred, filed as 5.0)

Measured: growth inhibition

CCC(OC(C)=O)C1CC(C(C)C)CCC1C (stereo not drawn)
inactive: [1]; at 1.2 µM -1% | [1]; at 3.7 µM -1% | [1]; at 11.0 µM -2% | [1]; at 33.0 µM 2% | [1]; at 100.0 µM 44% | [2]; at 1.2 µM 0% | [2]; at 3.7 µM 0% | [2]; at 11.0 µM 15% | [2]; at 33.0 µM 46% | [3]; at 1.2 µM -1% | [3]; at 3.7 µM 0% | [3]; at 11.0 µM 0% | [3]; at 33.0 µM 5% | [4]; at 1.2 µM 4% | [4]; at 3.7 µM -43% | [4]; [17] 3% | [4]; at 11.0 µM 5% | [4]; at 33.0 µM 4% | [4]; [18] 9% | [4]; at 50.0 µM -15.1% | [4]; at 100.0 µM 53% | [5]; at 1.2 µM 2% | [5]; at 3.7 µM 3% | [5]; [17] 4% | [5]; at 11.0 µM 6% | [5]; at 33.0 µM 9% | [5]; [18] 34% | [5]; at 50.0 µM 24.2% | [6]; at 1.2 µM 0% | [6]; at 3.7 µM 0% | [6]; at 11.0 µM 5% | [6]; at 33.0 µM 17% | [7]; [17] -7% | [7]; [18] 39% | [7]; at 50.0 µM 21.8% | [8]; at 1.2 µM -4% | [8]; at 3.7 µM -5% | [8]; at 11.0 µM 2% | [8]; at 33.0 µM 0% | [8]; at 100.0 µM 5% | [9]; [17] 9% | [10]; at 1.2 µM -2% | [10]; at 3.7 µM -1% | [10]; [17] 0% | [10]; at 11.0 µM -3% | [10]; at 33.0 µM -2% | [10]; [18] 29% | [10]; at 50.0 µM 21.4% | [11]; at 1.2 µM -1% | [11]; at 3.7 µM 7% | [11]; at 11.0 µM 0% | [11]; at 33.0 µM -3% | [11]; at 100.0 µM 40% | [12]; at 1.2 µM 0% | [12]; at 3.7 µM 1% | [12]; at 11.0 µM 4% | [12]; at 33.0 µM 8% | [12]; at 100.0 µM 54% | [13]; at 1.2 µM -1% | [13]; at 3.7 µM 1% | [13]; at 11.0 µM 6% | [13]; at 33.0 µM 18% | [14]; [17] -1% | [14]; [18] 19% | [14]; at 50.0 µM 27.6% | [15]; at 1.2 µM 2% | [15]; at 3.7 µM 2% | [15]; at 11.0 µM 4% | [15]; at 33.0 µM 11%
active: [2]; at 100.0 µM 96% | [3]; at 100.0 µM 82% | [5]; at 100.0 µM 76% | [6]; at 100.0 µM 99% | [9]; [18] 73% | [9]; at 50.0 µM 72.2% | [10]; at 100.0 µM 84% | [13]; at 100.0 µM 95% | [15]; at 100.0 µM 83%

O=[N+]([O-])c1ccc2[nH]c3c(-c4ccccc4)nccc3c2c1
active: [16]; at 11.0 µM 96% | [16]; at 33.0 µM 97% | [16]; at 100.0 µM 97% | [3]; at 11.0 µM 94% | [3]; at 33.0 µM 97% | [3]; at 100.0 µM 97% | [4]; at 11.0 µM 92% | [4]; at 33.0 µM 96% | [4]; [18] 96% | [4]; at 50.0 µM 98.8% | [4]; at 100.0 µM 96% | [5]; at 11.0 µM 96% | [5]; at 33.0 µM 98% | [5]; [18] 97% | [5]; at 50.0 µM 91.2% | [5]; at 100.0 µM 98% | [6]; at 11.0 µM 85% | [6]; at 33.0 µM 96% | [6]; at 100.0 µM 95% | [9]; [18] 96% | [9]; at 50.0 µM 98.3% | [10]; at 3.7 µM 90% | [10]; at 11.0 µM 96% | [10]; at 33.0 µM 97% | [10]; [18] 97% | [10]; at 50.0 µM 98.8% | [10]; at 100.0 µM 96% | [11]; at 11.0 µM 96% | [11]; at 33.0 µM 98% | [11]; at 100.0 µM 98% | [12]; at 11.0 µM 96% | [12]; at 33.0 µM 97% | [12]; at 100.0 µM 97% | [13]; at 11.0 µM 93% | [13]; at 33.0 µM 97% | [13]; at 100.0 µM 96% | [14]; [18] 96% | [14]; at 50.0 µM 97.8% | [15]; at 11.0 µM 95% | [15]; at 33.0 µM 96% | [15]; at 100.0 µM 97%
inactive: [16]; at 1.2 µM -1% | [16]; at 3.7 µM 8% | [3]; at 1.2 µM -2% | [3]; at 3.7 µM -4% | [4]; at 1.2 µM -3% | [4]; at 3.7 µM 2% | [4]; [17] 10% | [5]; at 1.2 µM -4% | [5]; at 3.7 µM -6% | [5]; [17] -5% | [6]; at 1.2 µM -1% | [6]; at 3.7 µM -1% | [9]; [17] -10% | [10]; at 1.2 µM 10% | [10]; [17] 52% | [11]; at 1.2 µM 0% | [11]; at 3.7 µM 43% | [12]; at 1.2 µM -2% | [12]; at 3.7 µM 15% | [13]; at 1.2 µM -12% | [13]; at 3.7 µM 0% | [14]; [17] 3% | [15]; at 1.2 µM -1% | [15]; at 3.7 µM -4%
